This is an account of results in PubChem BioAssay AID504327 (National Center for Advancing Translational Sciences (NCATS), 2011).

Values joined by “and” are separate entries in the source; they are usually repeats but may differ in a detail not shown here. Equal values may be shown once. In all, about 390,000 compounds went through this assay and about 820 (0.21%) were called active. Not shown: some 3% with an inconclusive outcome. Calls follow the shape of the dose curve; as a rule, active = well fitted inhibition curve with a large enough effect; inconclusive = small, poorly fitted or top-dose-only effect, or another doubt; inactive = no such curve, though single readings can be large or run the other way. Many of the other results were omitted from the sample, so actives are more common in it than they were. Some structures have more than one record in an assay (separate samples or runs), and their calls can disagree.
% is scaled to controls: 0 for no effect and ±100 for the full control effect; potency is read from the fitted curve at half-maximal effect.

The target of the assay is Histone acetyltransferase KAT2A (Homo sapiens) (UniProt Q92830). Briefly: qHTS Assay for Inhibitors of GCN5L2. To be noted: GCN5L2 HAT assay, ThioGlo1 CoA-SH fluorescence; series mostly up to 58.9 µM; activity change, negative = inhibition: at the top concentration. From the text: Histone acetyltransferase (HAT) enzymes transfer a […] group from acetyl-coenzyme A to the epsilon-amino group of conserved lysine residues of N-terminal histone tails. Acetylation results in charge neutralization of this positively charged amino acid, decreasing interactions with the […] backbone and making the DNA more accessible for transcription. HATs have been recognized as an emerging drug target for treatment of cancer, diabetes, asthma, chronic obstructive pulmonary disease, cardiac disease, and viral infection. Protein identified with HAT activity include the […] like 2 (GCN5L2, a.ka. Histone acetyltransferase KAT2A) which acetylates histone H3 at Lys9, 14, 18, 13, and to lesser extent histones H4 and H2B. This activates transcription of the gene by modulating chromatin structure and installing the acetyllysine recognition mark for bromodomain-containing coactivator proteins.
Sequence of Histone acetyltransferase KAT2A (Homo sapiens) (Q92830 whole entry, looked up): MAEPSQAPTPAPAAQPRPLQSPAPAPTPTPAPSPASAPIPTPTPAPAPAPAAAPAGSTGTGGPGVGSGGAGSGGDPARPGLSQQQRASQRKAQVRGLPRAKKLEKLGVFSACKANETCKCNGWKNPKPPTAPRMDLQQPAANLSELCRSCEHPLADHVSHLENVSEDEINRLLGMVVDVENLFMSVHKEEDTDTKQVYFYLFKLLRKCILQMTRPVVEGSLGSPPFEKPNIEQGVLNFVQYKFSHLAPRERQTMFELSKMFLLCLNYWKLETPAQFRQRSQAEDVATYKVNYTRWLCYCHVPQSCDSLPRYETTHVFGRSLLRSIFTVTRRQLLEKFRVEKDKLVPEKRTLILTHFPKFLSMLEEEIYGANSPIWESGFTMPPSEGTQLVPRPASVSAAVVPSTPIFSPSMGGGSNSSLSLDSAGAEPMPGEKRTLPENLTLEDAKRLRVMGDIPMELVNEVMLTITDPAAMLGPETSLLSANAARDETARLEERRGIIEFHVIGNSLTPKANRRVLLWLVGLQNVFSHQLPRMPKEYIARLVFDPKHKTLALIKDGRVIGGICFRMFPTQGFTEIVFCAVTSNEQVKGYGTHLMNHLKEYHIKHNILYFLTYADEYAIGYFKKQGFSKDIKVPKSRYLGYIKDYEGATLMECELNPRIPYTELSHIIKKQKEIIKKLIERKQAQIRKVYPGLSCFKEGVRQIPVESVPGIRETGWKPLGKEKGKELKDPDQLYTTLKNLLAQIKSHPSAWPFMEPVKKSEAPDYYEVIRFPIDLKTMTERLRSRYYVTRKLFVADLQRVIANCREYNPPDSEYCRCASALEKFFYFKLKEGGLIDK
A quantitative high throughput screen was developed to identify small molecule inhibitors. The assay is based on the principle that it measures formation of reduced CoA with the pro-fluorescent maleimide derivative ThioGlo1 that becomes fluorescent upon reaction with the free thiol of CoA.
A large number of artifacts are expected in this primary screen, compounded by the assay format (fluorescent artifacts) and by the high top concentration tested for each substance. This BioAssay data deposition should be used with caution, and counterscreen and secondary assay validation is essential since very few actives from the primary screen are expected to be true inhibitors of GCN5L2.
[2] Yasgar, et al. Compound Management for Quantitative High-Throughput Screening. JALA. 2008 Apr;13(2):79-89.
[3] Inglese, et al. Quantitative high-throughput screening: a titration-based approach that efficiently identifies biological activities in large chemical libraries. Proc Natl Acad Sci. 1;103(31):11473-8. 2006. PMID: 16864780
NIH Molecular Libraries Probe Production Network [MLPCN]
NIH Chemical Genomics Center [NCGC]
Structural Genomics Consortium (SGC)
To each well of a 1,536w plate, 3ul of GCN5L2 (final concentration 20nM, in 50mM HEPES, 0.1mM EDTA (pH 7.5), 0.01% Tween-20 buffer) are added using a Kalypsys dispenser. Only buffer is added to some wells as a control. A Kalypsys pin-tool transferred 23nl of library compound solution in DMSO to each well, as well as the control inhibit garcinol. . Following a 15 min incubation of enzyme with compounds at room temperature, 1ul mixture of ThioGlo1 (50uM final), H3(1-25) peptide (75uM final), and Acetyl-CoA (70uM final) is added. Plates are read immediately on the ViewLux (PerkinElmer) (Ex340nm/Em540nm) for a 0 min read, incubated for 20 min at room temperature, and read again on the ViewLux with the same settings. The initial read was carried out to identify compounds that are potentially fluorescent.
(qHTS replaces the single test concentration by a dilution series.)
With `COC([CH2][Hg])CNC(=O)c1ccccc1OCC(=O)O` (stereo not given), the Potency is 0.891 µM (active). For `N#CC(C#N)=Cc1cc(O)c(O)c([N+](=O)[O-])c1`, the Potency result is “inactive”. `CC(C)(Cc1c[nH]c2ccc(Cl)cc12)NCCOc1ccccc1OCC1CC1`: the Potency entry was “inactive”.

Take `CC(C)C(N)C(=O)OCCOCn1cnc2c(=O)[nH]c(N)nc21` (stereo not given): the “activity change, negative = inhibition” value is -17% (inactive). As for `NCCc1c[nH]c2ccc(O)cc12`, the Potency result was “inactive and 11.2 µM (active)”. `CC(C)(O)c1[se]c2ccccc2c1I`: the activity change, negative = inhibition was -12% [at 88.6 µM] (inactive). Take `CN1CCCC(=C(c2cccs2)c2cccs2)C1`: the “activity change, negative = inhibition” value is -2.25% (inactive).

For the molecule `COc1ccc2c3c1O[C@H]1C[C@@H](O)C=C[C@@]31CCN(C)C2`, the Potency entry is “inactive”. Turning to `CCOc1ccc(S(=O)(=O)NCc2ccc3c(c2)OCO3)cc1C`, the “activity change, negative = inhibition” value is -4.01% (inactive). Regarding `CCCCC/C=C\C/C=C\C/C=C\C/C=C\CCCCCC(=O)NCCO`, the Potency result is “inactive”.

As for `Cc1cccc2c3c(ccc12)C1=C(C(=O)C3=O)C(C)CO1` (stereo not given), the Potency is 31.6 µM (active).

As to `CNCC[C@H](Oc1ccc(C(F)(F)F)cc1)c1ccccc1`, the Potency entry was “inactive and 8.91 µM (active)”. Regarding `CCC(C)C(=O)O[C@@H]1C[C@@]2(C)C(c3ccoc3)OC(=O)CC23OC2(C)O[C@@]14[C@@]1(C)C(CC(=O)OC)C5(C)CC1(O)C(O)(C5OC(=O)C1(C)OC1C)C(OC(C)=O)[C@@]34O2` (stereo not given in full), the “activity change, negative = inhibition” value was -8.65% (inactive).

On to `COc1ccc(N2C(=O)/C(=C/c3ccco3)C(=O)NC2=S)cc1`, for which the Potency was 17.8 µM (active). Take `Cc1cccc2c(CCN)c[nH]c12`: the “activity change, negative = inhibition” value is -2.68% (inactive). Consider `CC(=O)[O][Sn]([c]1ccccc1)([c]1ccccc1)[c]1ccccc1`, for which the Potency was 4.47 µM (active). `C[C@@H]1C[C@H]2CC[C@H](O2)[C@H](C)C(=O)O[C@@H](C)C[C@@H]2CC[C@@H](O2)[C@@H](C)C(=O)O[C@H](C)C[C@H]2CC[C@H](O2)[C@H](C)C(=O)O[C@@H](C)C[C@@H]2CC[C@@H](O2)[C@@H](C)C(=O)O1`: the “activity change, negative = inhibition” value is 41.3% (inactive). Take `N#Cc1cc(Br)c(O)c(Br)c1`: the “activity change, negative = inhibition” value is -21.5% (inactive). Turning to `CCCN(C/C=C/I)C1CCc2ccc(O)cc2C1` (stereo not given), the “activity change, negative = inhibition” value is -0.627% (inactive). Turning to `Nc1ccc(-c2ccc(N)c(N)c2)cc1N`, the “activity change, negative = inhibition” value was -7.25% (inactive). For the molecule `C[C@]12O[C@H](C[C@@]1(O)C(=O)O)n1c3ccccc3c3c4c(c5c6ccccc6n2c5c31)CNC4=O`, the “activity change, negative = inhibition” value was 37.3% (inactive). In the case of `N#Cc1c(Cl)c(Cl)c(Cl)c(C#N)c1Cl`, the “activity change, negative = inhibition” value was -13.8% (inactive). Regarding `CCCCCCCCCCCCCC(=O)O[C@@H]1[C@@H](C)[C@@]2(O)[C@@H](C=C(CO)C[C@]3(O)C(=O)C(C)=C[C@@H]23)[C@@H]2C(C)(C)[C@]12OC(C)=O`, the “activity change, negative = inhibition” value was 2.06% (inactive).

Turning to `O=C1CCc2cccc3c2N1CC3`, the “activity change, negative = inhibition” value is 7.32% (inactive). As for `CN[C@@H]1C[C@H]2O[C@@](C)([C@@H]1OC)n1c3ccccc3c3c4c(c5c6ccccc6n2c5c31)C(=O)NC4`, the “activity change, negative = inhibition” value was 4.47% [at 12.7 µM] (inactive).

Turning to `CC(C)(c1ccc(OC[C@@H]2CO2)cc1)c1ccc(OC[C@H]2CO2)cc1`, the “activity change, negative = inhibition” value is -15.6% (inactive). On the same count and under the same terms, next, `CCN(CC)c1nc(C)cc(OP(=S)(OC)OC)n1`: -9.1% (inactive); `c1ccc(N2CC[C@@]3(CCCNC3)C2)nc1`: 7.24% (inactive); `C[C@]12CC[C@@H]3c4ccc(O)cc4C[C@@H](CCCCCCCCCS(=O)CCCC(F)(F)C(F)(F)F)C3[C@@H]1CC[C@@H]2O` (stereo not given in full): 34.1% (inactive). Turning to `C[C@H]1C/C=C/[C@@H]2[C@@H]3O[C@]3(C)[C@@H](C)[C@H]3[C@H](Cc4ccccc4)NC(=O)[C@]32OC(=O)O/C=C/[C@](C)(O)C1=O`, the “activity change, negative = inhibition” value is 3.33% (inactive). The same measure, in the same setting: next, `CN(C)C[C@H]1CCCC[C@]1(O)c1cccc(O)c1`: -5.12% (inactive).

As to `CC[C@@H]1CN2CC[C@@H]1C[C@H]2[C@H](O)c1ccnc2ccc(OC)cc12`, the “activity change, negative = inhibition” value is -9.14% (inactive). Consider `COc1ccccc1-c1[se]c2ccccc2c1I`, for which the “activity change, negative = inhibition” value was -12.9% (inactive). Take `CC(=O)Oc1ccccc1C(=O)Nc1ncc([N+](=O)[O-])s1`: the “activity change, negative = inhibition” value was -3.77% (inactive). For `CN(C)[C@@H]1C(=O)C(C(N)=O)=C(O)[C@@]2(O)C(=O)C3=C(O)c4c(O)cccc4[C@@](C)(O)C3CC12` (stereo not given in full), the “activity change, negative = inhibition” value was 3.36% (inactive). For the molecule `CO[C@@H]1C[C@@H](C[C@H]2CC[C@H](C)[C@@H]([C@@H](C)C(=O)O)O2)O[C@]2(O[C@](C)([C@H]3CC[C@@](C)(C4OC([C@H]5O[C@@](O)(CO)[C@H](C)C[C@@H]5C)C[C@@H]4C)O3)C[C@H]2C)[C@@H]1C` (stereo not given in full), the “activity change, negative = inhibition” value is -5.57% (inactive). Same read-out and setting: next, `COC(=O)N1C(c2ccccc2)C1c1ccccc1` (stereo not given): 0.274% (inactive); `CCCCCCCCCCCCN=C(N)N`: 0.337% (inactive). In the case of `CC(=O)c1c(O)c(C)c(O)c(Cc2c(O)c3c(c(C(=O)/C=C/c4ccccc4)c2O)OC(C)(C)C=C3)c1O`, the Potency entry is “inactive and 11.2 µM (active)”. Regarding `COc1ccc2[nH]cc(CCNCc3ccc(Br)cc3)c2c1`, the “activity change, negative = inhibition” value is 1.22% (inactive). For `CCCCC/C=C\C/C=C\C/C=C\C=C\[C@H](CCCC(=O)O)OO`, the “activity change, negative = inhibition” value was 9.21% (inactive). Regarding `CC(C)=CCC[C@]1(C)[C@@H](CC=C(C)C)C[C@@]2(CC=C(C)C)C(=O)[C@]1(C(=O)C(C)C)C(=O)C(CC=C(C)C)=C2O`, the Potency was 28.2 µM (active).

For `C=CCN1CCC2(C)c3cc(O)ccc3CC1[C@@H]2C` (stereo not given in full), the “activity change, negative = inhibition” value is -21.9% (inactive).

With `CC(=O)c1c(O)c(C)c(O)c(Cc2c(O)c3c(c(C(=O)/C=C\c4ccccc4)c2O)OC(C)(C)C=C3)c1O`, the Potency was 35.5 µM (active). Turning to `COc1ccc2c3c1OC1CC(O)C=C[C@@]31CCN(C)C2` (stereo not given in full), the “activity change, negative = inhibition” value is -3.98% (inactive).
